Calls of active or inactive are those of the source. Rule for the calls: active = hit-call score of the fitted dose curve at least 0.9, where 1 is the maximum; inconclusive = response in the unintended direction; inactive = score below 0.9.

The assay in a line: Tanguay_ZF_120hpf_ActivityScore_legacy: (Legacy) Oregon State University Tanguay Lab 120 Hour Post-fertilization zebrafish Assay Score for Activity (AID 2283742).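 For AC50: dechorionated Tropical 5D wild-type zebrafish embryos held singly per well.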 An outline of the steps:
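Dechorionated 5D embryos, one per well, static exposure 6–120 hpf, 28C, sealed and dark; final DMSO 0.64% (vol/vol). Brightfield binary scoring of mortality plus 18 endpoints; gain-of-signal fit versus DMSO baseline.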
Turning to `CCCCOC(=O)c1ccccc1C(=O)O`, the result was inactive. Same read-out and setting: the result for `CCOP(=S)(OCC)SCCSCC` reads “inactive”; that for `CCOP(=O)(SC(C)CC)N1CCSC1=O` (configuration not stated), “inactive”. For the compound `CCc1cccc(CC)c1N(COC)C(=O)CCl`, the AC50 was 27.6 µM (active). For the compound `COP(=O)(OC)C(O)C(Cl)(Cl)Cl` (configuration not stated), the outcome was inactive. Consider `C=C(C)[C@H]1Cc2c(ccc3c2O[C@@H]2COc4cc(OC)c(OC)cc4[C@@H]2C3=O)O1`, for which the AC50 was 0.193 µM (active). Turning to `N#CSCSC#N`, the concentration at half-maximal activity (AC50) was 17.9 µM (active). For `Cc1cc(C2CC2)nc(Nc2ccccc2)n1`, the AC50 was 62.8 µM (active). Consider `CNC(=O)ON=C(SC)C(=O)N(C)C`, for which the compound was called inactive.

Regarding `O=c1ccc(=O)[nH][nH]1`, the call was inactive. On the same count and under the same terms, the result for `CCOP(=S)(OCC)OC(Cl)C(Cl)(Cl)Cl` (configuration not stated) reads “inactive”. On the same count and under the same terms, with `CCOP(=O)(OCC)Oc1cc(C)nc(C(C)C)n1` the entry was “inactive”. For the compound `COc1ccc(C(=CC(=O)N2CCOCC2)c2ccc(Cl)cc2)cc1OC`, the concentration at half-maximal activity (AC50) was 42.9 µM (active). In the case of `CCCCSP(=O)(SCCCC)SCCCC`, the compound was called inactive.

In the case of `CCC(CC)Nc1c([N+](=O)[O-])cc(C)c(C)c1[N+](=O)[O-]`, the result was inactive. Turning to `CC(C)=CC1C(C(=O)OCN2C(=O)C3=C(CCCC3)C2=O)C1(C)C` (configuration not stated), the compound was called inactive. Same read-out and setting: with `CCCCN(CC)c1c([N+](=O)[O-])cc(C(F)(F)F)cc1[N+](=O)[O-]` the entry was “inactive”; with `CN(C)C(=O)Nc1cccc(C(F)(F)F)c1`, “inactive”. With `CC(C1CC1)C(O)(Cn1cncn1)c1ccc(Cl)cc1` (configuration not stated), the concentration at half-maximal activity (AC50) is 26.2 µM (active). Take `CCc1cnc(C2=NC(C)(C(C)C)C(=O)N2)c(C(=O)O)c1` (configuration not stated): the compound was classed as inactive. Consider `CNC(=O)ON=C(C)SC`, for which the compound was classed as inactive. Same read-out and setting: with `CCOC(=O)COc1cc(-c2nn(C)c(OC(F)F)c2Cl)c(F)cc1Cl` the entry was “inactive”.

A word on the AC50: it is the concentration giving half of the maximal activity seen.
